Laboratory results from PubChem BioAssay.
A number with no mark means an inactive call. No rule for the calls is given here.

These molecules were tested against Pantothenate synthetase (Mycobacterium tuberculosis (strain ATCC 25618 / H37Rv)) (UniProt P9WIL5) (assay: Recombinant Mtb pantothenate synthetase (PanC) inhibitors, coupled enzyme, confirmatory (AID 375;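 also: 0% = full reaction with vehicle and 100% = no enzyme background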)). Settings: coupled enzyme assay; at 10 µM, stronger effect = higher value.
Sequence of Pantothenate synthetase (Mycobacterium tuberculosis (strain ATCC 25618 / H37Rv)) (P9WIL5 whole entry, looked up): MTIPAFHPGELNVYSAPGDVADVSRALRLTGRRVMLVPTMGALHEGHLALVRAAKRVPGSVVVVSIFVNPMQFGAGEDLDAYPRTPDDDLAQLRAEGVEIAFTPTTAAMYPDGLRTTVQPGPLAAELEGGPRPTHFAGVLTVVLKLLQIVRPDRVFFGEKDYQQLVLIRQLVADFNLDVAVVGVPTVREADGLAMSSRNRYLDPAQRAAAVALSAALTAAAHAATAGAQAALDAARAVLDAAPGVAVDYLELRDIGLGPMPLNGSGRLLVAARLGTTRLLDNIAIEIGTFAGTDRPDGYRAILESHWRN

Row | SMILES | inhibition
1 | Cc1nnc(SCc2nnc(-c3ccccc3Br)o2)n1-c1ccccc1 | 0%
2 | CNC[C@H](O)c1cccc(O)c1 | 0%
3 | Cc1ccccc1NC(=O)C1CCCN(S(=O)(=O)c2cccc3cccnc23)C1 (stereo not given) | 0%
4 | Cc1c(C(=O)OC2CCCCC2)[nH]c2c1C(=O)CC(C)(C)C2 | 0%
5 | COc1ccc(S(=O)(=O)Nc2ccc3c(c2)OCO3)cc1Cl | 5%
6 | CC(C)Cn1c(N)c(C(=O)NCc2cccs2)c2nc3ccccc3nc21 | 1%
7 | O=C(CSc1nnnn1C1CCCC1)NCc1ccc2c(c1)OCO2 | 0%
8 | CCCC(C)C(=O)Nc1ccc(C(N)=O)cc1 (stereo not given) | 3%
9 | CC12CN3CCN(CC(C3)C1(O)CN1CCCCC1)C2 (stereo not given) | 0%
10 | Cc1ccccc1-c1nc(Cc2ccccc2)no1 | 1%
11 | COc1ccc(C2/C(=C(/O)c3ccccc3)C(=O)C(=O)N2c2ncccn2)cc1OC (stereo not given) | 2%
12 | Cc1cc(C)n(-c2ccc(C(=O)Nc3ccc4c(c3)OCCO4)cc2)n1 | 2%
13 | O=C1CCCN1Cc1ncnn1-c1ccccc1 | 4%
14 | Cn1c(=O)c2c(nc(Oc3ccc4c(c3)OCO4)n2Cc2ccc(F)cc2)n(C)c1=O | 0%
15 | CCN1CCN(C(c2cccs2)C(C)NC(=O)c2ccccc2)CC1 (stereo not given) | 12%
16 | COc1ccccc1C(=O)N1CCNC(=O)C1CC(=O)Nc1ccc(Cl)cc1 (stereo not given) | 0%
17 | C/C(N)=C(/C#N)C(=O)COC(=O)c1cc(S(=O)(=O)N2CCCCC2)ccc1C | 0%
18 | Cc1cc(C)nc(N2CCC(C(=O)Nc3ccc(Oc4ccccc4)cc3)CC2)n1 | 0%
19 | CCOc1ccc(-c2nnc(SCC(=O)N3CCN(c4ccccc4)CC3)o2)cc1 | 0%
20 | Cc1ccc2oc(=O)c3cnn(CC(=O)N4CCCCC4C)c3c2c1 (stereo not given) | 0%

Row | SMILES | inhibition
21 | CCOC(=O)N1CCC(NC(=O)c2ccc3c(c2)N(CC)CCS3)CC1 | 5%
22 | CC(=O)c1c(C)nc(C)nc1NC(=O)Cc1ccccc1 | 0%
23 | CCOC(=O)c1c(NC(=O)c2ccoc2C)sc2c1CCC2 | 7%
24 | O=c1cc(NCc2ccccc2)nc2n1CCCS2 | 0%
25 | COCC(C)NC(=O)NC(=O)c1ccc(Cl)cc1 (stereo not given) | 0%
26 | COc1ccc(N(C(=O)c2ccco2)C(C(=O)NC2CCCC2)c2ccc(N(C)C)cc2)cc1OC (stereo not given) | 1%
27 | OC1(c2cccc(C(F)(F)F)c2)CCN(c2ccc(-c3ccccc3)nn2)CC1 | 0%
28 | O=C(c1ccc2c(c1)OCO2)N1CCNc2ccccc2C1 | 0%
29 | CC(C)NCC(O)COc1ccc(CCOCC2CC2)cc1 (stereo not given) | 0%
30 | CCSc1cc(C2C(C(=O)OC)=C(C)NC3=C2C(=O)CCC3)c(C)o1 (stereo not given) | 0%
31 | Cc1cc(C)nc(NC(=O)c2ccc(OC(C)C)cc2)n1 | 0%
32 | O=C(NCc1ccco1)C1CCN(S(=O)(=O)N2CCC3(CC2)OCCO3)CC1 | 0%
33 | OC[C@H]1O[C@@H](n2cnc3c(NC4CCCC4)ncnc32)[C@H](O)[C@@H]1O | 1%
34 | CCN(CC)c1ccc(CNc2ccc(Br)cn2)cc1 | 0%
35 | CCN(CCCNC(=O)c1cn(CC)c2ccc(S(=O)(=O)N(C)C)cc2c1=O)c1cccc(C)c1 | 7%
36 | CCOc1cc(C2C(C(=O)OC(C)C)=C(C)N=C3SCCC(=O)N32)ccc1OC(C)=O (stereo not given) | 0%
37 | COCCn1c(SCC(=O)Nc2ccc3c(c2)OCCO3)nc2c(c1=O)SC(C)C2 (stereo not given) | 3%
38 | CCSc1nnc(NC(=O)c2ccc(C)o2)s1 | 9%
39 | COc1ccc(N2C(=O)c3cccc4cccc(c34)C2=O)nn1 | 0%
40 | Cc1ccc(Cn2c(=O)c3ccccc3n3c(CCC(=O)O)nnc23)cc1 | 0%
